Source: PubChem BioAssay AID1159580 (chemical genetic matrix, 2015)
Screen size: about 5,500 compounds; about 2,000 (36%) were called active. About 18% were inconclusive and are not listed. No stated cut-off is given here; in the data, active means normalized growth mostly below about 0.91 (no sharp cut-off); inconclusive means no clear call, values can overlap the other calls; inactive means mostly above about 0.92. This is one part of the list.

Assay: chemical genetic growth profiling, strain panel (AID 1159580);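 further: tested at 20 µM; growth read once vehicle control cultures reached saturation at 30 °C; 1 = growth at the plate median or of vehicle wells; lower values mean less growth of the strain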
Settings: S. cerevisiae deletion strains, growth OD
[1] = locus YAL013W, strain DEP1, active compounds read low
[2] = locus YAL040C, strain CLN3, active compounds read low
[3] = locus YCL061C, strain MRC1 (second series), active compounds read low
[4] = locus YER002W, strain NOP16, active compounds read low
[5] = locus YNL153C, strain GIM3, active compounds read low
[6] = locus YNL175C, strain NOP13, active compounds read low
[7] = locus YNL197C, strain WHI3, active compounds read low
[8] = locus YNL224C, strain SQS1, active compounds read low
[9] = locus YOR083W, strain WHI5 (second series), active compounds read low

Measured: normalized growth

c1cnc2c(c1)ccc1cccnc12
active: [1] 0.0762 | [3] 0.0542 | locus YDR363W, strain ESC2, active compounds read low 0.0973 | [4] 0.0834 | locus YGR078C, strain PAC10, active compounds read low 0.109 | locus YJR075W, strain HOC1, active compounds read low 0.0769 | [5] 0.103 | [6] 0.0953 | [7] 0.0905 | [8] 0.123 | locus YNL322C, strain KRE1, active compounds read low 0.0666 | [9] 0.0868
inactive: [2] 1.07

Oc1ccccc1O
inactive: [1] 0.966 | [2] 0.983 | [3] 0.971 | [4] 1 | locus YGR229C, strain SMI1, active compounds read low 0.904 | [5] 1.03 | [6] 1.02 | [7] 1.02 | [8] 0.999 | [9] 1.03
